From PubChem BioAssay AID588832 (Broad Institute, 2011)
The whole screen tested about 8,000 compounds, of which fewer than 10 were called active. No rule for the calls is given here. Not all results are given here.

What follows are compounds tested on hedgehog, isoform A (Drosophila melanogaster) (assay: Drosophila hedgehog isoform A inhibitors, primary screen, biochemical, plate reader, single concentration (AID 588832;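 also: 0% = neutral control wells and 100% = positive control wells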)). Settings: Biochemical plate reader assay, at 30.3 µM, hits give high values.

inhibition, inactive:
O=C(Cn1cc2c(n1)CCCC2)NCCCN1CCN(Cc2ccccc2)CC1 4.17%, Cn1c(=O)c2c(SC3CCCC3)nc(C3CC3)nc2n(C)c1=O 9.74%, COc1ccc(-c2cc(=O)oc3cc(OC(C)C(=O)NCc4ccccn4)ccc23)cc1 (stereo not given) 7.02%, CC(=O)c1ccc(NC(=O)CCS(=O)(=O)c2ccc3c(c2)n(C)c(=O)c(=O)n3C)cc1 1.81%, CCOc1ccc(C2CC(c3cccc(OC)c3)n3nc(N)nc3N2)cc1 (stereo not given) 15%, COc1ccc(NC(=O)c2cc(S(=O)(=O)N3CCc4ccccc43)cn2C)cc1 -3.51%, Cc1cccc(NC(=O)CSc2nc3ccccc3nc2N2CC(C)OC(C)C2)c1 (stereo not given) 3.85%, CCc1cccc(NC2c3ccccc3C(=O)N2c2ccc(C)cn2)c1 (stereo not given) 5.06%, CCOC(=O)N1CCN(c2cc(=O)n(-c3ccc(Br)cc3)c(=O)[nH]2)CC1 6.78%, COc1ccc(Nc2nc(N)nc(CN3CCc4ccccc4C3)n2)cc1 5%, CCc1nn(CC(=O)N2CCN(C)CC2)c(=O)c2cccn12 5.06%, Cc1ccc(Cl)cc1N1CCN(C(=O)COc2ccc(S(=O)(=O)NC(C)C)cc2)CC1 7.28%, CN(C)C(=O)c1nnc(Cc2ccc(Cl)cc2)o1 12.9%, C=CC[C@]12C[C@@H](OC)C(=O)C=C1O[C@@H](c1ccc(OC)c(OC)c1)[C@H]2C 8.62%, CC1(C2CCC3(C)OC3C2)CO1 (stereo not given) 7.18%, CCOC(=O)N1CCc2c(sc(NC(=O)c3ccc(S(=O)(=O)N4CCCC4)cc3)c2C#N)C1 0%, COc1ccc(CNC(=O)COc2cc3c(c4oc(=O)cc(C)c24)CCC(C)(C)O3)cc1OC 5.12%, CC(C)[C@H](NC(=O)[C@@H]1Cc2c([nH]c3ccccc23)C2c3ccccc3C(=O)N21)C(=O)N1CCC[C@H]1C(=O)O (stereo not given in full) 5.17%, CC(=O)Oc1cc(O)c2c(=O)c(OC(C)=O)c(-c3ccc(OC(C)=O)c(OC(C)=O)c3)oc2c1 19.3%, CCOc1ccc(CC(=O)NCc2ccc3c(c2)cc(C)n3C)cc1 3.85%, O=C(COc1ccc2c(-c3ccccc3)cc(=O)oc2c1)N1C[C@H]2C[C@@H](C1)c1cccc(=O)n1C2 1.72%, O=c1c2nnn(-c3ccccc3)c2ncn1C/C=C/c1ccccc1 6.96%, CCn1c(C(=O)N2CCC(C(=O)NCc3ccc4c(c3)OCO4)CC2)cc2sccc21 8.81%, O=C(NCc1cn2ccsc2n1)c1c(F)cccc1Cl 5.46%, Cc1noc(C)c1S(=O)(=O)N1CCN(C(c2ccccc2)c2ccc(Cl)cc2)CC1 (stereo not given) 8.33%, c1ccc(Nc2nc3ccccc3n3nnnc23)cc1 1.79%, NC(=O)c1cccc2c1C(=O)N(C1CCCCC1)C2 6.78%, O=C(O)C(c1ccccc1)c1ccccc1 8.45%, CCOC(=O)Cn1c(=O)n(Cc2ccco2)c(=O)c2ccc(C(=O)NC3CCCC3)cc21 -13%, Cc1c(S(=O)(=O)Nc2cc(Cl)ccc2Cl)c(=O)n(C)c(=O)n1C 5.23%, Cc1cc(C)cc(N2CC(c3nc4ccccc4n3C)CC2=O)c1 (stereo not given) 5.06%, COc1ccccc1NS(=O)(=O)c1cc2c(cc1C)NC(=O)CO2 9.62%, COC(=O)C1(Cc2ccc(O)c(CC3OC3(C)C)c2)OC(=O)C(O)=C1c1ccc(O)cc1 (stereo not given) 6.79%, CC1C(=O)Nc2ccc(S(=O)(=O)N3CCN(c4cccc(Cl)c4)CC3)cc2NC1=O (stereo not given) 7.02%, CCC1=Nc2cc(C(=O)O)ccc2Sc2ccccc21 1.79%, C[C@@H]1Cc2c(O)c(O)cc(O)c2C(=O)O1 4.89%, CCCc1cc(=O)oc2cc(OC(C)C(=O)NCC3CCC(C(=O)O)CC3)c(Cl)cc12 (stereo not given) 7.18%, CCOC(=O)N1CCN(C(=O)c2ccc3c(c2)N(Cc2ccc(F)cc2)CCS3)CC1 3.51%, COc1ccc(-c2cc(=O)oc3c(C)c(OC(C)C(=O)NCc4ccccn4)ccc23)cc1 (stereo not given) 4.89%, COCCn1c(SCC(=O)N2CCCc3ccccc32)nc2c(c1=O)SC(C)C2 (stereo not given) 5.36%, COc1ccccc1CNC(=O)[C@H](Cc1c[nH]c2ccccc12)NC(=O)[C@@H]1Cc2ccccc2CN1 3.6%, COC(=O)CN1C(=O)COc2ccc(Cl)cc21 16.7%, Cn1c(Cn2c(=O)sc3ccccc32)nnc1SCC(=O)Nc1cccc(Cl)c1 11.1%, CC1Cc2nc(SCC(=O)N3CCCc4ccccc43)n(C)c(=O)c2S1 (stereo not given) 0%, Cc1cc2cc(CNC(=O)c3ccc(S(=O)(=O)N4CCCCC4)cc3)ccc2[nH]1 5.36%, CCOC(=O)c1ccc(NC(=O)COc2cc(=O)n(CC)c3ccccc23)cc1 4.17%, COC(=O)C1=C(C)Nc2ccc(C)cc2S1 0%, COc1ccc(Cl)cc1N1C(=O)C2CCCN2C1c1ccc(F)c(F)c1 (stereo not given) 14.9%, Cc1ccc2c(c1)N(C(=O)CCC(=O)NCCCN1CCN(C)CC1)CCO2 5.23%, Cc1ccc(C)c(N2CCN(C(=O)c3cc(S(=O)(=O)N4CCOCC4)cn3C)CC2)c1 8.45%, CCOc1ccc(-c2nc(CS(=O)(=O)CC(=O)NCc3ccc(F)cc3)c(C)o2)cc1 3.57%, Cc1cc(C)n2nc(S(=O)(=O)N(C)c3ccccc3)nc2n1 6.52%, O=C(NCc1ccco1)C(=O)NCC1OCCN1S(=O)(=O)c1ccccc1 (stereo not given) 7.69%, CCSc1nnc2c(n1)OC(c1ccc(C(=O)O)cc1)N(C(C)=O)c1ccccc1-2 (stereo not given) 0.848%, CCc1ccccc1NC(=O)c1cc(S(=O)(=O)N2CCc3ccccc32)cn1C 5.06%
